TTR transcr act – TTR transcription activation, primary screen. SH-SY5Y TTR promoter Gaussia luciferase, luminescence; 100% = recombinant luciferase protein wells. activation, % at 16.7 µM. actives 1.3% (n = 92,000);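 active = activation above the mean of all tested compounds plus 3 SD, cut at about 9.5% in these data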;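 note: cells exposed to compounds for one day before reading; 0% = median of all test compound wells on the plate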
HuH7 TTR inh – decreases TTR transcription in HuH7 cells in activator counter-screen; inhibition, % at 16.7 µM; shares compounds with TTR transcr act; actives 4% (n = 1,100); HuH7 TTR promoter-Gaussia luciferase reporter, luminescence;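 active = average inhibition above the solvent-only control wells' mean plus 3 SD, cut at about 15% in these data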;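 note: 0% = cells with DMSO only and 100% = cells with inhibitor control FD; inhibitors lower well luminescence so higher value means more inhibition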
TTR up confirm – confirmation of human transthyretin transcription activators; shares compounds with TTR transcr act; SHSY5Y TTR promoter Gaussia luciferase, luminescence; 100% = purified Lucia enzyme wells, no cells; activation, % at 16.7 µM; 1,100 tested, under 10 active;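 active = mean activation above a set limit taken from the earlier primary screen, cut at about 11% in these data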;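 note: 0% = DMSO-treated cells and 100% = recombinant Lucia luciferase without cells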
* hit, by the source's call. The full list was thinned out, with hits kept by preference.

How did N#CCCN(CCCN1CCOCC1)CN1C(=O)c2ccccc2C1=O do in these assays?
TTR transcr act: 31*; HuH7 TTR inh: -10; TTR up confirm: -1

What do the screens show for `Cc1cc(C)n(C(C)CC(=O)N2CCc3ccccc32)n1` (centres undefined)?
TTR transcr act: 1

What do the screens show for `Cc1cccc(N(Cc2cc3cc(C)ccc3[nH]c2=O)C(=O)c2cccs2)c1`?
TTR transcr act: -2

Results for CC(C)(C)C(=O)Nc1nc(NC(=O)C(C)(C)C)nc(-c2ccccc2Cl)n1 ?
TTR transcr act: 10*; HuH7 TTR inh: 0; TTR up confirm: -1

What do the screens show for `CCCC[C@H]1C2CC(OC(=O)Nc3ccc(Br)cc3)C(C2)[C@H]2CCCCN21` (some centres undefined)?
TTR transcr act: 3

How did Cc1ccc2nc(SCCC#N)nc(C)c2c1 do in these assays?
TTR transcr act: -3

What do the screens show for `Cc1ccc(S(=O)(=O)N2CCN(CC3CC4C=CC3C4)CC2)cc1` (centres undefined)?
TTR transcr act: 0

What do the screens show for `COP(=O)(OC)C(NC(=O)OCc1ccccc1)C(C)C` (centres undefined)?
TTR transcr act: 0

What do the screens show for `FC(F)(F)c1cccc(N2CCN(C(=S)Nc3nccc4ccccc34)CC2)c1`?
TTR transcr act: 4

What do the screens show for `Cn1nccc1C(=O)N1CCN(c2ccccc2F)CC1`?
TTR transcr act: -1

Results for CC(OC(=O)Cn1c(C(F)(F)F)nc2ccccc21)C(=O)N1CCCc2ccccc21 (centres undefined) ?
TTR transcr act: 4

What do the screens show for `CC(C)(C)[C@H]1C=C(C(=O)NCc2ccccc2)O[C@@H](OCCCCO)C1`?
TTR transcr act: 19*; HuH7 TTR inh: -31; TTR up confirm: 1

What do the screens show for `COC(=O)c1ccc2nc(C3CCCCC3)c(Cc3ccc(OC)cc3C)n2c1`?
TTR transcr act: 0

Results for Cc1ccc(C)c(N2CCN(C(c3ccccc3)c3nnnn3C(C)(C)C)CC2)c1 (centres undefined) ?
TTR transcr act: 0

Results for CCn1c2ccc(CC(=O)O)cc2c2cc(CC(=O)O)ccc21 ?
TTR transcr act: 0

What do the screens show for `CC1=CCC2C(=O)N(c3cccc(C(=O)Nc4ccccc4Cl)c3)C(=O)C2C1` (centres undefined)?
TTR transcr act: 0

What do the screens show for `Cc1nnc(SCC(=O)NN2C(=O)NC3(CCCCC3)C2=O)s1`?
TTR transcr act: 11*; HuH7 TTR inh: -6; TTR up confirm: -1

How did COCCNC(=O)C1(C)CCCN(C(=O)c2cccnc2SC)C1 (centres undefined) do in these assays?
TTR transcr act: -1

Results for COc1ccc(N(CC(=O)Nc2c(C)n(C)n(-c3ccccc3)c2=O)S(=O)(=O)c2ccc(F)cc2)cc1 ?
TTR transcr act: 0

How did [O-]/C(=C(\C(=S)Nc1ccc(SC(F)F)cc1)[n+]1ccccc1)c1cc(Cl)ccc1Cl do in these assays?
TTR transcr act: 22*; HuH7 TTR inh: 20*; TTR up confirm: -1

Results for COc1ccc(C(c2c(NC(=O)c3ccco3)sc(C)c2C)N2CCOCC2)cc1 (centres undefined) ?
TTR transcr act: 14*; HuH7 TTR inh: 0; TTR up confirm: 0

What do the screens show for `COc1ccc(C(CNC(=O)c2ccco2)N2CCCCC2)cc1` (centres undefined)?
TTR transcr act: 1

Results for Cc1oc(-c2ccc3ccccc3c2)nc1CN(C)C(C)c1ccncn1 (centres undefined) ?
TTR transcr act: 0

What do the screens show for `CCn1ncc(/C=N\NC(=O)c2csc3ccccc23)c1C`?
TTR transcr act: 15*; HuH7 TTR inh: 18*; TTR up confirm: -1

Results for CCOCCOC(=O)COC(=O)c1ccccc1NC(=O)c1ccccc1 ?
TTR transcr act: 12*; HuH7 TTR inh: -12; TTR up confirm: 1

Results for CCCCOc1ccc(Cc2c(O)nc(SC)[nH]c2=O)cc1 ?
TTR transcr act: 9.9*; HuH7 TTR inh: -22; TTR up confirm: 1

What do the screens show for `C[C@H](NS(=O)(=O)c1ccccc1)C(=O)N1CCN(C(c2ccccc2)c2ccccc2)CC1`?
TTR transcr act: -3

How did CCn1c(C(O)c2cc(OC)c(OC)c(OC)c2)nc2ccccc21 (centres undefined) do in these assays?
TTR transcr act: 3

How did COC(=O)Cn1c(=NC(=O)c2ccc(OC)c(OC)c2)sc2cc(OC)ccc21 do in these assays?
TTR transcr act: 12*; HuH7 TTR inh: -2; TTR up confirm: 0

How did O=C(C1CCCCC1)N1C[C@H](n2cc(-c3ccc(F)cc3)nn2)[C@@H](O)C[C@@H]1c1ccc(Cl)cc1 do in these assays?
TTR transcr act: 1

How did COc1ccc(CN2CCC(CO)(Cc3ccccc3C(F)(F)F)CC2)c(F)c1 do in these assays?
TTR transcr act: 1

How did COC(=O)[C@H](CC1(c2cn(S(=O)(=O)CC[Si](C)(C)C)c3ccccc23)C(=O)Nc2ccccc21)NC(=O)OC(C)(C)C (some centres undefined) do in these assays?
TTR transcr act: -1

What do the screens show for `CC1CC(C)(C)NC2(CCCC2)N1` (centres undefined)?
TTR transcr act: 0

How did O=C(NC1CCCCN(Cc2ccc(Cl)cc2)C1=O)c1ccc(F)c(F)c1 (centres undefined) do in these assays?
TTR transcr act: 7

What do the screens show for `Cc1ccc(S(=O)(=O)N2CCNC(=O)C2)c(C)c1`?
TTR transcr act: 6

What do the screens show for `CCOC(=O)N1CCN(C(=O)CNC(=O)c2nn(-c3ccc(OC)cc3)c(=O)c3ccccc23)CC1`?
TTR transcr act: 15*; HuH7 TTR inh: -18; TTR up confirm: 1

Results for Cc1ccc(N(CC(=O)NC(C)C)C(=O)CCC(=O)Nc2nccs2)cc1 ?
TTR transcr act: 2

How did CCc1cc(=O)oc2cc(OCC(=O)NCCCn3ccnc3)c(Cl)cc12 do in these assays?
TTR transcr act: -1

What do the screens show for `Cc1nc(C(=O)NNC(=O)Nc2ccc(Cl)cc2)cs1`?
TTR transcr act: 4

What do the screens show for `Cc1ccc(-c2nc3cc(C)c(Br)c(C)n3c2CC2CCCCC2)cc1`?
TTR transcr act: 9.8*; HuH7 TTR inh: -9; TTR up confirm: 0

What do the screens show for `CCN(CC)C(=O)CSc1ncnc2sc(-c3ccccc3)cc12`?
TTR transcr act: -4

What do the screens show for `COc1cccc(CSc2nc3ccccc3[nH]2)c1`?
TTR transcr act: 0

Results for C/C(=C\c1ccc(C)o1)C(=O)c1c(C)cc(C)[nH]c1=O ?
TTR transcr act: 1

What do the screens show for `COc1ccccc1C(=O)n1ccc2ccc(-c3ccc4ccn(Cc5ccccc5)c4c3)cc21`?
TTR transcr act: 0

Results for CCCn1c(SCC(=O)N2CCc3ccccc32)nnc1-c1ccco1 ?
TTR transcr act: -2

What do the screens show for `CSCCC(c1nnnn1C1CCCC1)N1CCN(C/C=C/c2ccccc2)CC1` (centres undefined)?
TTR transcr act: -2

What do the screens show for `Cc1ccc(C(C)C)c(OCC(=O)N/N=C/c2cccn2C)c1`?
TTR transcr act: 0

How did O=C(O)CCC(=O)N1CCN(S(=O)(=O)c2cccs2)CC1 do in these assays?
TTR transcr act: 4

What do the screens show for `C=CC[C@@H](CC(=O)N[C@H](CO)Cc1ccccc1)C(=O)N[C@@H](C)COC(=O)[C@@H](CC=C)Cc1ccc(F)cc1`?
TTR transcr act: -5

What do the screens show for `CC(C)C(=O)N1CCCC1(C)C(=O)Nc1cccc(Oc2ccccc2)c1` (centres undefined)?
TTR transcr act: 0

What do the screens show for `Cc1ccccc1NC(=O)C1CC(=O)N(Cc2ccccc2)C1` (centres undefined)?
TTR transcr act: 0

What do the screens show for `Nc1ccc(Br)cc1C(=O)O`?
TTR transcr act: 2

How did O=C(CSc1nnc(-c2cccc(F)c2)o1)NC1CCCC1 do in these assays?
TTR transcr act: -1

How did CCCCCCC(=O)n1ccc2ccc(-c3ccc4ccn(Cc5ccc(OC)cc5)c4c3)cc21 do in these assays?
TTR transcr act: -1

Source: PubChem
